Compound in the assay: Nc1nc2c(ncn2[C@@H]2O[C@H](COP(=O)(O)OP(=O)(O)OP(=O)(O)O)[C@@H](O)[C@H]2O)c(=O)[nH]1 [guanosine triphosphate]
The assay can be described thus: NP40-soluble protein abundance relative to vehicle (solubility fold change) (ratio); higher = more soluble protein in presence of GTP. As for the experimental part: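 Solubility proteome profiling in Jurkat crude lysate. Lysate was treated with Mg-GTP (0.1-10 mM) for 10 min at room temperature and 3 min at 37 °C, then solubilised with 0.8% NP40 and benzonase, followed by ultracentrifugation. Proteins were quantified by TMT10 LC-MS/MS; the value is the NP40-soluble abundance relative to the NP40-processed vehicle, from 3 independent experiments.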

± gives the standard deviation of the averaged measurements. Targets with the largest changes are over-represented here; the source holds about 5,400 in all.

UniProt Q96CT7, sequence (Q96CT7 whole entry): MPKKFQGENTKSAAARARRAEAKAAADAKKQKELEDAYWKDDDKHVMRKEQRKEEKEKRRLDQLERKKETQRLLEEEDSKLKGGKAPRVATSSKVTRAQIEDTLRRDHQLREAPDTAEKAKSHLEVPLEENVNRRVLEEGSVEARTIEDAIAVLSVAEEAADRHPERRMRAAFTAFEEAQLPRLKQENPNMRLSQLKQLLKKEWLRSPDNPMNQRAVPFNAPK
UniProt Q96FJ2, sequence (Q96FJ2 whole entry): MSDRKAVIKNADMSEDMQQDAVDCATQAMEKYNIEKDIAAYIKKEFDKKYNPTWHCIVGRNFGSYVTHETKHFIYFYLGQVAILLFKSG
UniProt Q9Y3D0, sequence (Q9Y3D0 whole entry): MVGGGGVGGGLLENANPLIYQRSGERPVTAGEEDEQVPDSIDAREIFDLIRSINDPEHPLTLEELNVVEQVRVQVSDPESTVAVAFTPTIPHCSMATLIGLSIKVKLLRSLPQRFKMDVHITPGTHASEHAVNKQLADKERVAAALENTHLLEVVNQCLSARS
UniProt Q9Y3E2, sequence (Q9Y3E2 whole entry): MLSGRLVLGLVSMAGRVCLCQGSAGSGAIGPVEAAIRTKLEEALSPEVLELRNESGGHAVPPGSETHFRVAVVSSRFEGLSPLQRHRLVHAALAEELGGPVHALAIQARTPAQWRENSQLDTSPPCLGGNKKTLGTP
UniProt Q96B97, sequence (Q96B97 whole entry): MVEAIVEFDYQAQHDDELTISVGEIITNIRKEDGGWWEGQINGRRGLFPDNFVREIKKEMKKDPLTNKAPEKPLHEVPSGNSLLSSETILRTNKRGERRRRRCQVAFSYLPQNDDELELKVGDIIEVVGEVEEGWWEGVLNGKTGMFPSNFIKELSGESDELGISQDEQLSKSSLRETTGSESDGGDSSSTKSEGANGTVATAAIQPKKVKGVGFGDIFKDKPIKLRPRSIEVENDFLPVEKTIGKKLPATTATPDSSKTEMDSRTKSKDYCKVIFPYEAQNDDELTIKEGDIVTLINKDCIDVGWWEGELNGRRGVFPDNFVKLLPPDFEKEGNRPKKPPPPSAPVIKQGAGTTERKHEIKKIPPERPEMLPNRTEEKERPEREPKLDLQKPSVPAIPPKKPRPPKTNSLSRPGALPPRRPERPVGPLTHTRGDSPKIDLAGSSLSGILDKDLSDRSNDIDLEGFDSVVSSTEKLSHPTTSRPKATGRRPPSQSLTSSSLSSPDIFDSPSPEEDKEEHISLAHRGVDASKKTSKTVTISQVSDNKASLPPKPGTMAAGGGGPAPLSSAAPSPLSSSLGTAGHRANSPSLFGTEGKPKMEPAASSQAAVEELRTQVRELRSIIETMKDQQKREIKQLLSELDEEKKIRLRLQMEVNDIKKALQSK

Turning to UniProt Q96FJ2, the NP40-soluble protein abundance by setting is: (concentration: 0.1mM) 0.875 ± 0.063; (concentration: 0.5mM) 0.83 ± 0.033; (concentration: 1mM) 1.07 ± 0.12; (concentration: 2mM) 1.06 ± 0.081; (concentration: 4mM) 1.18 ± 0.1; (concentration: 6mM) 1.03 ± 0.11. Also, the NP40-soluble protein abundance (concentration: 8mM) was 1.05 ± 0.087 and the NP40-soluble protein abundance (concentration: 10mM) turned out to be 1.18 ± 0.17.

Regarding UniProt Q96B97|Q96B97-2, the NP40-soluble protein abundance by setting is: (concentration: 0.1mM) 0.941 ± 0.12; (concentration: 0.5mM) 0.938 ± 0.1; (concentration: 1mM) 0.962 ± 0.1; (concentration: 2mM) 0.943 ± 0.13; (concentration: 4mM) 0.949 ± 0.1; (concentration: 6mM) 0.935 ± 0.098. Moreover, the NP40-soluble protein abundance is, setting by setting: (concentration: 8mM) 0.982 ± 0.11; (concentration: 10mM) 0.966 ± 0.12.

As for CCDC124 (UniProt Q96CT7), the NP40-soluble protein abundance (concentration: 0.1mM) amounted to 1.01 ± 0.047; the NP40-soluble protein abundance (concentration: 0.5mM) worked out at 0.984 ± 0.019; the NP40-soluble protein abundance (concentration: 1mM) was determined as 1.12 ± 0.063; the NP40-soluble protein abundance (concentration: 2mM) was determined as 1.17 ± 0.067; the NP40-soluble protein abundance (concentration: 4mM) is 1.41 ± 0.17; the NP40-soluble protein abundance (concentration: 6mM) was 1.57 ± 0.22. Also, the NP40-soluble protein abundance stood at 1.61 ± 0.22 (concentration: 8mM) and 2.24 ± 0.18 (concentration: 10mM).

For the target BOLA1 (UniProt Q9Y3E2), the NP40-soluble protein abundance runs as follows: (concentration: 0.1mM) 0.909 ± 0.069; (concentration: 0.5mM) 0.941 ± 0.075; (concentration: 1mM) 0.943 ± 0.06; (concentration: 2mM) 0.943 ± 0.028; (concentration: 4mM) 0.908 ± 0.073; (concentration: 6mM) 0.933 ± 0.059. The NP40-soluble protein abundance came to 0.903 ± 0.038 (concentration: 8mM) and 1.04 ± 0.055 (concentration: 10mM).

Turning to UniProt Q9Y3D0, the NP40-soluble protein abundance reads like this: (concentration: 0.1mM) 0.836 ± 0.067; (concentration: 0.5mM) 0.869 ± 0.033; (concentration: 1mM) 1.02 ± 0.042; (concentration: 2mM) 1.04 ± 0.049; (concentration: 4mM) 0.987 ± 0.043; (concentration: 6mM) 1.04 ± 0.013. In addition, the NP40-soluble protein abundance runs as follows: (concentration: 8mM) 1.04 ± 0.089; (concentration: 10mM) 1.09 ± 0.17.

Source of the values: the supplement of paper PMC6411743.
